# Assay outcomes deposited in PubChem BioAssay by National Center for Advancing Translational Sciences (NCATS).
# HP1b binding inh: inhibitors of HP1-beta chromodomain binding to methylated histone tails | P83916 | Potency, µM (top dose mostly 114 µM), for inactives: top-dose activity change, negative = inhibition, most hits filed as inhibitors | 390,000 tested, 0.56% active | AlphaScreen HP1-beta / biotin-H3K9me3 peptide binding; also: nearly all actives have a fitted effect of over 70% in size
#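 HP1-beta protein (50 nM final) preincubated 30 min at room temperature with biotinylated H3(1-18)K9me3 peptide (50 nM) in PBS pH 7.4, 0.01% Tween-20, then compound added for 30 min. AlphaScreen streptavidin donor/nickel chelate acceptor beads (10 ug/mL final), 30 min dark, luminescence read.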
# Sfp inh: blocks B. subtilis Sfp PPTase activity | Q9F4F7 | 310,000 tested, 3.5% active | Potency, µM, for inactives: largest response in the series, negative = inhibition, actives largely listed as inhibitors | Biochemical Sfp PPTase activity, qHTS;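 also: the enzyme is Sfp with the accession as filed and its product quenches rhodamine fluorescence; 0% = enzyme reaction without inhibitor and -100% = no enzyme wells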
#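 Step 1, compound plus 15 nM Sfp-PPTase, 15 min, room temperature. Step 2, add rhodamine-CoA (5 uM) and BHQ-2-YbbR (12.5 uM). Step 3, read 525/598 nm fluorescence at 0 and 30 min.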
# JMJD2A Tudor: JMJD2A Tudor domain (human) inhibition | AlphaScreen JMJD2A-Tudor / H3K4me3 peptide binding | Potency, µM (doses to about 114 µM), inactives show at the highest dose activity change, negative = inhibition, actives largely listed as inhibitors | 390,000 tested, 4.4% active | AID 504339; also: % is scaled to controls: 0 for no effect and ±100 for the full control effect; nearly all actives have a fitted effect of over 50% in size
# BAZ2B inh: inhibitors of human BAZ2B bromodomain. AlphaScreen BAZ2B-H3K14Ac peptide displacement. Potency, µM (top dose mostly 114 µM), for the others: at the highest dose activity change, negative = inhibition, most hits filed as inhibitors. Q9UIF8. 360,000 tested, 4.4% active; also: % is scaled to controls: 0 for no effect and ±100 for the full control effect; nearly all actives have a fitted effect of over 60% in size
#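 AlphaScreen displacement of biotin-H3(5-23)K14Ac peptide (50 nM final) from BAZ2B (50 nM final) in PBS pH 7.4, 0.01% Tween-20; complex preformed 30 min RT, then compounds (top 110 uM) 30 min RT, beads 20 min dark.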
# G9a inh: blocks human histone lysine methyltransferase G9a. Q96KQ7. G9a H3K9 monomethylation, AlphaScreen, 2 h. Potency, µM (titrated, usually from 102 µM), for the others: at the highest dose activity, negative = inhibition, usual class: inhibitors. 350,000 tested, 8.8% active. AID 504332; also: % is scaled to controls: 0 for no effect and ±100 for the full control effect; nearly all actives have a fitted effect of over 75% in size
#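 Methyltransferase reactions run at room temperature for 2 h (20 nM enzyme, 500 nM biotin-H3K9 peptide, 20 uM SAM) after a 15 min compound preincubation; product detected by AlphaScreen beads and anti-H3K9me1 antibody.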
# L3MBTL1 block: inhibitors of human L3MBTL1; 230,000 tested, 0.66% active; AID 485360; Q9Y468; Potency, µM (series often up to 57.1 µM), without a hit: at the highest dose activity, negative = inhibition, usual class: inhibitors; AlphaScreen L3MBTL1–H3K9me1 peptide binding; also: % is scaled to controls: 0 for no effect and ±100 for the full control effect; nearly all actives have a fitted effect of over 60% in size
# Target sequence (Q9Y468 whole entry, looked up): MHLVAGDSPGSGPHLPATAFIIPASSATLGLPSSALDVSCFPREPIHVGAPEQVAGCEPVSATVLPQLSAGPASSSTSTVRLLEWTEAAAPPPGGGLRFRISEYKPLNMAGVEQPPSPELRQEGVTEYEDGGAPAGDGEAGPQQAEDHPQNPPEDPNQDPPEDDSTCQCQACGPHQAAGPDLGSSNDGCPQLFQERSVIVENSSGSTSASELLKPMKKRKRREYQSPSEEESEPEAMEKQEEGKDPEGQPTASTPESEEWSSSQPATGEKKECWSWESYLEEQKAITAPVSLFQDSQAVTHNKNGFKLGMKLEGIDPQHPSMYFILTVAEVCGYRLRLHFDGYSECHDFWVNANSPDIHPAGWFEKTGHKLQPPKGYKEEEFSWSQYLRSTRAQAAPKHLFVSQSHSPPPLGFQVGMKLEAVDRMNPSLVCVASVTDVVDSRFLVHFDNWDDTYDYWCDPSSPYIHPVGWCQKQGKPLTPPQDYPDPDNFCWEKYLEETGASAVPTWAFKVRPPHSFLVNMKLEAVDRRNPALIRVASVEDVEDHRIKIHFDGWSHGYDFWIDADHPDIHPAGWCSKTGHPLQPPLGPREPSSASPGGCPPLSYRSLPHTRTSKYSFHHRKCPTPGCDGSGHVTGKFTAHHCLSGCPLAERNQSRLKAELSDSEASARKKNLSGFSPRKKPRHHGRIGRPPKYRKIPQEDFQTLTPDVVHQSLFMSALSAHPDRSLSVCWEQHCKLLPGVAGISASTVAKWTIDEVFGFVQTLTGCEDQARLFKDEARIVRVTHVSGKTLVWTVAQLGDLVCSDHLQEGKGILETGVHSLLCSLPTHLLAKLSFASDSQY
#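 L3MBTL1 50 nM + b-AHA-H3(1-15)K9me1 75 nM, 30 min RT; compound added, 30 min RT; streptavidin donor/Ni-chelate acceptor beads 10 ug/mL each final, 30 min RT dark; AlphaScreen read.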
# * hit, by the source's call; ? = inconclusive; / = not tested or not shown; [ ] = remark or other dose. Only some compounds are listed: those with a hit (about 12% of all), similar ones and a draw of the others. Calls follow the shape of the dose curve; as a rule, active = well fitted curve in the direction sought with a large enough effect; inconclusive = small, poorly fitted or top-dose-only effect, or another doubt; inactive = no such curve, though single readings can be large; an effect the other way counts as inactive or inconclusive. Potency is read from the fitted curve at half-maximal effect.
SMILES,HP1b binding inh,Sfp inh,JMJD2A Tudor,BAZ2B inh,G9a inh,L3MBTL1 block
Cc1c(NC(=O)C(C)OC(=O)c2c3c(nc4ccccc24)CCC3)c(=O)n(-c2ccccc2)n1C (stereo not given),8.9%,15.2%,?,50.1µM*,50.1µM*,?
C=CCn1c(SCC(=O)N2CC(C)OC(C)C2)nnc1-c1ccncc1 (stereo not given),28.9%,/,0.0%,-5.3%,7.94µM*,-0.2%
Cc1nnc(NC(=O)CCSCCC(=O)Nc2nnc(C)s2)s1,-16.6%,-15.2%,50.1µM*,50.1µM*,50.1µM*,?
Cc1ccc2c(c1)C(=O)C(=O)N2Cc1ccc(Cl)cc1,-5.5%,/,?,/,/,-13.6%
Cc1ccc2c(nc3s/c(=C/c4cccs4)c(=O)n32)c1C,-13.0%,-19.8%,?,/,7.94µM*,-4.2%
Cc1c(C(=O)N2CCN(c3ccccc3)CC2)oc2c1C(=O)CC(C)(C)C2,18.8%,19.6%,-10.3%,-24.6%,15.9%,/
O=C(CCCCC(=O)NCCc1ccccc1)NCCc1ccccc1,25.8%,-3.2%,-6.1%,10.3%[57.1 µM],/,3.1%
CNC(=O)COc1ccc(NC(=O)CCn2nc(-c3ccc(C)cc3)c3ccccc3c2=O)cc1,36.7%,/,-1.0%,1.7%[57.1 µM],4.4%[59 µM],/
N#C/C(=N\Nc1ccc(S(=O)(=O)N2CCOCC2)cc1)C(N)=S,?,44.7µM*,?,?,0.562µM*,-12.1%
c1ccc(-c2nc(NCCCn3ccnc3)c3oc4ccccc4c3n2)cc1,-19.6%,-9.6%,?,44.7µM*,17.8µM*,-8.6%
COc1cc(/C=C2/C(=O)NN(c3cccc(C)c3)C2=O)cc([N+](=O)[O-])c1O,?,11.9%,56.2µM*,39.8µM*,35.5µM*,?
Cc1sc2ncnc(N(C)Cc3cccs3)c2c1C,143.0%,-1.0%,52.3%,43.2%,43.6%[59 µM],/
COCCn1nnnc1CN(Cc1ccco1)Cc1cc2cc3c(cc2[nH]c1=O)OCO3,47.2%,-5.3%,-8.6%,-4.9%,-0.7%[12.7 µM],5.1%
COCCCNC(=O)CCc1nnc(Cc2ccc(-c3ccccc3)cc2)o1,28.5%,7.1%,0.7%,0.3%,/,5.3%
O=C(NNC(=O)c1cccc(C(F)(F)F)c1)c1ccncc1,14.9%,15.8%,-18.0%,?,25.1µM*,/
COCCCn1c(SCC(N)=O)nnc1-c1ccccc1,17.6%,1.5%,-18.6%,6.2%,17.2%[59 µM],8.0%
CN1C/C(=C/c2ccncc2)C(=O)/C(=C/c2ccncc2)C1,35.7%,1.5%,0.0%,-34.9%,50.1µM*,/
COc1ccc(OCCCC(=O)ON=C(N)c2ccccc2Cl)cc1,57.4%,/,50.7%,30.6%,?,43.0%
O=C(NC(=S)Nc1ccccc1N1CCCCC1)c1ccc(F)cc1Cl,16.8%,10.2%,-20.4%,-29.9%,-7.2%[12.7 µM],/
Cc1snc(SCc2ccc(F)cc2)c1C#N,133.5%,-4.5%,109.2%,5.9%,49.3%,/
O=C(CSc1nnc(NC(=O)C2CC(=O)N(c3ccc(F)cc3)C2)s1)NC1CCCC1 (stereo not given),41.2%,-20.1%,-15.3%,-18.7%,25.1µM*,/
Cc1ccccc1C(=O)NC(=S)Nc1ccc(N2CCOCC2)cc1,?,-13.5%,?,?,44.7µM*,-22.7%
Cc1cc(C)c(NC(=S)N(CCN(C)C)Cc2cccs2)c(C)c1,18.6%,-14.9%,-29.5%,-36.4%,-4.3%[59 µM],/
CCC(c1nnnn1Cc1ccc(OC)cc1)N1CCN(c2ccc(OC)cc2)CC1 (stereo not given),?,?,?,35.5µM*,/,-20.4%
COCCNC(=S)N(CCc1c(C)[nH]c2ccc(F)cc12)Cc1ccc(C)cc1,12.1%,13.3%,?,?,-2.5%,/
CCOc1ccc(NC(=S)N(CCc2c(C)[nH]c3ccc(C)cc23)Cc2cccnc2)cc1,-14.8%,6.8%,?,?,?,-6.6%
Cc1ccc2cc(CN(Cc3ccc4c(c3)OCO4)Cc3nnnn3Cc3ccco3)c(=O)[nH]c2c1C,16.8%,22.4µM*,-32.3%,-8.9%,11.2µM*,?
CC(C)(C)C1CCc2c(sc(NC(=O)c3cc(C4CC4)on3)c2C#N)C1 (stereo not given),11.3%,-24.2%,-22.4%,-2.9%,79.4µM*,2.5%
